Experimental data: publication PMC7862700, “An all-to-all approach to the identification of sequence-specific readers for epigenetic DNA modifications on cytosine”

Columns and labels:
Assay in all cases: DAPPL (digital affinity profiling via proximity ligation, sequencing); 10 mM Tris-HCl pH 7.5, 50 mM NaCl, 1 mM DTT, 4% glycerol, room temperature, 30 min; GST-TFs on glutathione beads, 16-mer random dsDNA library, 0.1% formaldehyde crosslink after washing; high values mean tight binding
Conditions in all cases: protein: recombinant; tags: N-terminal GST; dsDNA, one strand shown
[1] = biological target: T1, FLI1 (Homo sapiens, UniProt Q01543 1-452)
T1 sequence: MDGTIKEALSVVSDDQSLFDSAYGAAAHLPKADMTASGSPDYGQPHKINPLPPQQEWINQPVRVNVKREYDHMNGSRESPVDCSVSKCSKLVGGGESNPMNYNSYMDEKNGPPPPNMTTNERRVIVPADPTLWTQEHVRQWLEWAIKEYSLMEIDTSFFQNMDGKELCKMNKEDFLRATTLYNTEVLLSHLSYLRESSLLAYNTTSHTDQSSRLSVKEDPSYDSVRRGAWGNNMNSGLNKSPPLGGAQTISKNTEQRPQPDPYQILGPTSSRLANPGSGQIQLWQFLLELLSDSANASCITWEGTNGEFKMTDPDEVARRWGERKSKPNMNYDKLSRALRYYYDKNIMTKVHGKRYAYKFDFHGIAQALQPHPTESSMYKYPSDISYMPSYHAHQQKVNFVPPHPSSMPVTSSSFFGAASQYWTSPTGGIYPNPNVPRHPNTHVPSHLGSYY
Summary of the method: (§1)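 Yeast served to express human transcription factors as GST fusions, which were then captured on glutathione beads and labelled with DNA barcodes. Pooled with a tag-only sample, they were incubated with 200 nmole of a 16-mer random double-stranded DNA library for 30 min at room temperature in Tris/NaCl/DTT/glycerol buffer, washed, crosslinked with 0.1% formaldehyde, ligated by proximity, amplified by PCR and sequenced. Dividing each hexamer's read frequency for a factor by its frequency for the tag-only sample gives the binding signal.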

[2] = biological target: T2, ELK1 (Homo sapiens, UniProt P19419 1-428)
T2 sequence: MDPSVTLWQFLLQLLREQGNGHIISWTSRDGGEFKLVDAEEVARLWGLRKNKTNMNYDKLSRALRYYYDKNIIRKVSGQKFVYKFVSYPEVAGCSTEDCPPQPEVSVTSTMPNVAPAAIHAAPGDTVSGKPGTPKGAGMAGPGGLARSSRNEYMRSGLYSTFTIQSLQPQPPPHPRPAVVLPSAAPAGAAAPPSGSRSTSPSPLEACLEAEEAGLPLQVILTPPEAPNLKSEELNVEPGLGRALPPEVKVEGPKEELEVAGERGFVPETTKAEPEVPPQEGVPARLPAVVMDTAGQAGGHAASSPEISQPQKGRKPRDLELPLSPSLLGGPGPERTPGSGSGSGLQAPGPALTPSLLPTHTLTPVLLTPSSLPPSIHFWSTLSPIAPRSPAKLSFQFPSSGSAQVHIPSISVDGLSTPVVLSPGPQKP
Summary of the method: as §1

[3] = biological target: ELF1 (Homo sapiens, UniProt P32519 1-619)
Sequence of ELF1 (P32519 whole entry): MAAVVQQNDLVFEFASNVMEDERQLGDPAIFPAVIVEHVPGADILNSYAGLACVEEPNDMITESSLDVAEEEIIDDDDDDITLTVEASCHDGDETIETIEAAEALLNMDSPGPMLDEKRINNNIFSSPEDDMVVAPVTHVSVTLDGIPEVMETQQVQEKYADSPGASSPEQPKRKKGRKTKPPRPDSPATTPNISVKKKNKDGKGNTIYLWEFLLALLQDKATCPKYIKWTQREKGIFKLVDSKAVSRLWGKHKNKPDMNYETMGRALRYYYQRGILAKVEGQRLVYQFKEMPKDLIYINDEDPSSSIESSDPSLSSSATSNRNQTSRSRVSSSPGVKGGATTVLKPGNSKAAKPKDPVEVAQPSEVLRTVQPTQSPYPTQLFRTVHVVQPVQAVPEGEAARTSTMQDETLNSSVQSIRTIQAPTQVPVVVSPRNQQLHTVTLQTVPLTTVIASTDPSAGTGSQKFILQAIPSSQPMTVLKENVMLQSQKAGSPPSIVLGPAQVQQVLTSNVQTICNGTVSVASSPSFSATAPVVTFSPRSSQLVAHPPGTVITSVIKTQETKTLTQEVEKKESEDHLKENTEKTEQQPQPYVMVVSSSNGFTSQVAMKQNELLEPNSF
Summary of the method: as §1

[4] = biological target: T3, EHF (Homo sapiens, UniProt Q9NZC4 1-300)
T3 sequence: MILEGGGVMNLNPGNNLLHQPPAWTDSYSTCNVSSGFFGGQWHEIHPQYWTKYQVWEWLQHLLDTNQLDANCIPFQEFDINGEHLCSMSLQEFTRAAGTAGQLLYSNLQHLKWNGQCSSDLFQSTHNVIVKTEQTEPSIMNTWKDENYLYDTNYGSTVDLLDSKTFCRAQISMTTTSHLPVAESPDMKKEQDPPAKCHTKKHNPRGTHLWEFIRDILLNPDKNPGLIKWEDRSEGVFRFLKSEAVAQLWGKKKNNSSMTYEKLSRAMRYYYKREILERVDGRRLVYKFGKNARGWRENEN
Summary of the method: as §1

[5] = biological target: T4, ELK3 (Homo sapiens, UniProt P41970 1-407)
T4 sequence: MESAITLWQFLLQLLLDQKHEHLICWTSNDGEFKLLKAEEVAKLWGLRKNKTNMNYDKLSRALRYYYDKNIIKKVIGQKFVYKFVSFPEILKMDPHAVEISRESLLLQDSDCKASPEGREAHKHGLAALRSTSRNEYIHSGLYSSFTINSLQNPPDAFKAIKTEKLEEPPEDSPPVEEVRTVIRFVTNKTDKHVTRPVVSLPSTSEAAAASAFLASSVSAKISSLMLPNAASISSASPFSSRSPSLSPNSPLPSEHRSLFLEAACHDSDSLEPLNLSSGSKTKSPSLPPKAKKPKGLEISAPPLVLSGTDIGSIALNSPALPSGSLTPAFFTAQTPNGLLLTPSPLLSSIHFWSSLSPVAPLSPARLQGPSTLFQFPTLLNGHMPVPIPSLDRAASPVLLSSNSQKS
Summary of the method: as §1

[6] = biological target: T5, GABPA (Homo sapiens, UniProt Q06546 1-454)
T5 sequence: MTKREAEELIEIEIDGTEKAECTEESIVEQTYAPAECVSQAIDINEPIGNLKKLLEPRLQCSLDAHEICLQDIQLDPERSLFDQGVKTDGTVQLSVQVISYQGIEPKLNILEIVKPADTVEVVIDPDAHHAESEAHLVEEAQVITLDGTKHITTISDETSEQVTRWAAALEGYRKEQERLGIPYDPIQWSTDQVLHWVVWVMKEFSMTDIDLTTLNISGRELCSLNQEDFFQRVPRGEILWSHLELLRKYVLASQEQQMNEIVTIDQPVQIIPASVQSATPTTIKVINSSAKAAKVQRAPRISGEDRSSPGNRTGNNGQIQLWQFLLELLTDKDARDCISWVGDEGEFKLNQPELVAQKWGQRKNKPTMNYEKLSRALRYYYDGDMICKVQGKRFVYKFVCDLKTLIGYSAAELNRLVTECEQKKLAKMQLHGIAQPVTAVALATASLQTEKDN
Summary of the method: as §1

[7] = biological target: T6, ERG (Homo sapiens, UniProt P11308 1-479)
T6 sequence: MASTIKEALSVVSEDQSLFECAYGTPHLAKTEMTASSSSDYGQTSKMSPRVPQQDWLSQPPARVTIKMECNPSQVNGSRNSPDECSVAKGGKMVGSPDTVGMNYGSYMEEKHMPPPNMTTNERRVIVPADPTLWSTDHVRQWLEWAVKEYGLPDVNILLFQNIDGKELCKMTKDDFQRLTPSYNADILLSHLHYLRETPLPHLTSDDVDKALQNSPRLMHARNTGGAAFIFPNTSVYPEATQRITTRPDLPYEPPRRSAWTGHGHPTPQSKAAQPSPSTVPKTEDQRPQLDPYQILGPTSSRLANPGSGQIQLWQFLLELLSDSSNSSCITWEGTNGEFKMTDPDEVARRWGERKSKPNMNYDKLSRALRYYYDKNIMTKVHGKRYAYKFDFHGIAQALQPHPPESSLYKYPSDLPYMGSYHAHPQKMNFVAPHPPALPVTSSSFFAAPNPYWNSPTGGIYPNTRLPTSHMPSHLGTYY
Summary of the method: as §1

[8] = biological target: SPI1 (Homo sapiens, UniProt P17947 1-270)
Summary of the method: as §1

[9] = biological target: SPIB (Homo sapiens, UniProt Q01892 1-262)
Sequence of SPIB (Q01892 whole entry): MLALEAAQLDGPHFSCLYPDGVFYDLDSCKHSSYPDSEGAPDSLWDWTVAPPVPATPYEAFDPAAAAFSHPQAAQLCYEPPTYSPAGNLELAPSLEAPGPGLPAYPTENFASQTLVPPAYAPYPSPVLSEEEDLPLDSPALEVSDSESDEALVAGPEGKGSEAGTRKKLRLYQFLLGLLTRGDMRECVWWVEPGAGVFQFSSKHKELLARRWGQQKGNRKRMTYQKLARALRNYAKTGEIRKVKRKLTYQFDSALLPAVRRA
Summary of the method: as §1

With GCAATG as the sequence, how does the binding signal [1] read?
Its binding signal is 1.05 fold enrichment (6-mer frequency, TF over GST control).

What about the binding signal [2] of the same sequence?
The binding signal was 1.08 fold enrichment (6-mer frequency, TF over GST control).

What about the binding signal [3] of the same sequence?
Its binding signal is 1.08 fold enrichment (6-mer frequency, TF over GST control).

What about the binding signal [4] of the same sequence?
Its binding signal is 1.04 fold enrichment (6-mer frequency, TF over GST control).

What about the binding signal [5] of the same sequence?
The binding signal was 1.03 fold enrichment (6-mer frequency, TF over GST control).

Which results are given for CATTAC?
binding signal [1]: 1.09 fold enrichment (6-mer frequency, TF over GST control); binding signal [6]: 1.2 fold enrichment (6-mer frequency, TF over GST control); binding signal [7]: 1.06 fold enrichment (6-mer frequency, TF over GST control); binding signal [3]: 1.17 fold enrichment (6-mer frequency, TF over GST control); binding signal [4]: 1.13 fold enrichment (6-mer frequency, TF over GST control); binding signal [8]: 1.1 fold enrichment (6-mer frequency, TF over GST control); binding signal [9]: 1.17 fold enrichment (6-mer frequency, TF over GST control); binding signal [5]: 1.15 fold enrichment (6-mer frequency, TF over GST control)

What does the source list for ATCGTT?
binding signal [1]: 1.08 fold enrichment (6-mer frequency, TF over GST control); binding signal [6]: 1.01 fold enrichment (6-mer frequency, TF over GST control); binding signal [7]: 1.02 fold enrichment (6-mer frequency, TF over GST control)

With CATGTA as the sequence, how does the binding signal [1] read?
Its binding signal is 1.15 fold enrichment (6-mer frequency, TF over GST control).

What about the binding signal [2] of the same sequence?
Its binding signal is 1.06 fold enrichment (6-mer frequency, TF over GST control).

And the binding signal [3]?
Its binding signal is 1.11 fold enrichment (6-mer frequency, TF over GST control).

What about the binding signal [4] of the same sequence?
Its binding signal is 1.04 fold enrichment (6-mer frequency, TF over GST control).

What about the binding signal [8] of the same sequence?
Its binding signal is 1.02 fold enrichment (6-mer frequency, TF over GST control).

And the binding signal [5]?
Its binding signal is 1.13 fold enrichment (6-mer frequency, TF over GST control).
